Screens (PubChem)
FBPA coupling cs: inhibits coupling enzyme system, counter-screen for aldolase hits | 290,000 tested, 0.67% active | coupling enzyme system counterscreen, AmpLite Red fluorescence | AID 2472 | activity change, negative = inhibition, % at 58.2 µM, hits read low; in the data active = activity change below about -30%; note: % is set by controls: 0 for no effect and ±100 for the full control effect
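Counterscreen of the coupled detection system alone, without aldolase: glyceraldehyde-3-phosphate coupling enzymes plus AmpLite Red readout. Compounds at 57.5 uM final, 10 min RT preincubation, 20 min RT reaction, fluorescence 525/598 nm.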
TCR activator: activates T cell receptor signaling; primary human leukocytes, anti-CD3, IL-2 HTRF, 48 h; Potency, µM (highest dose often 9.22 µM), inactives show at the highest dose activation of IL-2 secretion, most hits filed as activators; 330,000 tested, under 10 active; AID 504894; note: % of control where 0% means no effect
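Using a-CD3 beads without co-stimulation, primary human leukocytes were exposed to compounds for 48 hr. An HTRF IL-2 kit measured the cytokine, with europium-to-d2 energy transfer producing emission at 665nm upon 320nm excitation.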
TRb SRC2 PPI: inhibitors of human thyroid hormone receptor beta-SRC2 interaction; P10828; TRbeta-SRC2 peptide binding, fluorescence polarization; receptor liganded with 1 µM T3; Potency, µM (series often up to 106 µM), inactives show at the top dose activity change, negative = inhibition, usual class: inhibitors; 280,000 tested, 0.065% active; AID 1469;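 note: potency is the fitted concentration of half-maximal effect; plate controls were bound peptide for no effect and peptide without receptor for full effect; nearly all actives have a fitted effect of over 50% in size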
Target sequence (P10828 whole entry, looked up): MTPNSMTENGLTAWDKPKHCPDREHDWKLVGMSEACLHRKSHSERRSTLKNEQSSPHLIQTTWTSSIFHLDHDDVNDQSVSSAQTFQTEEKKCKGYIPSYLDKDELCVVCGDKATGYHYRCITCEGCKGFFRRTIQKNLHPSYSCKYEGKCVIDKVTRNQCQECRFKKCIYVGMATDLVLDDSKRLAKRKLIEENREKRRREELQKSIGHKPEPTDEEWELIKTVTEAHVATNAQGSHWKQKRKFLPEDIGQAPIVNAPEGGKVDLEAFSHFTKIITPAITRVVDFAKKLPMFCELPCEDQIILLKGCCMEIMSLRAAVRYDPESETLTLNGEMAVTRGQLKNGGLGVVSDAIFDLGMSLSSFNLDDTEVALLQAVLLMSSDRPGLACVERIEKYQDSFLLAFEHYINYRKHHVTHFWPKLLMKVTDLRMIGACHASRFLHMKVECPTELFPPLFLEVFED
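Quantitative HTS by FP: 0.6 uM TRb LBD, 20 nM labeled SRC2 20-mer, 1 uM T3, 5% DMSO; 5 hr ambient incubation; % activity per concentration and potencies from concentration series.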
TR SRC2 fluor cs: Texas Red fluorescence interference in TRb-SRC2 counter-screen; TRb/SRC2 Texas Red total fluorescence interference; Potency, µM (doses to about 106 µM), inactives show top-dose fluorescence change, negative = quenching; 280,000 tested, 0.29% active; AID 1479; active = well fitted curve in either direction with a large enough effect; inconclusive = small, poorly fitted or top-dose-only effect; note: potency is the fitted concentration of half-maximal effect; % is set by controls: 0 for no effect and ±100 for the full control effect
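Human TRb ligand-binding domain at 0.6 uM with 20 nM Texas Red SRC2 peptide in Tris buffer containing 1 uM T3 and 5% DMSO, incubated with compound 5 h at ambient temperature. Total fluorescence (555/632 nm) calculated as parallel + 2 × perpendicular.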
TSHR antag: human thyrotropin receptor antagonism; 330,000 tested, 0.2% active; P16473; AID 504810; activity change, negative = inhibition, % at 11.5 µM; TSHR-expressing cells, TSH-stimulated cAMP HTRF, 2 h; hits give low values;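 active = activity change below a set negative limit, meaning inhibition stronger than a set level, cut at about -70% in these data; inconclusive = activity change between two set negative limits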; note: % is set by controls: 0 for no effect and ±100 for the full control effect
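Antagonism was scored as loss of TSH-driven cAMP in TSHR cells, stimulated with 4nM TSH (EC80) for 2 hours at 37 deg C and detected by homogeneous HTRF competition immunoassay.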
NPSR antag: antagonists of human neuropeptide S receptor cAMP signaling | 220,000 tested, 1% active | Potency, µM (top dose mostly 38.3 µM), inactives show top-dose activity change, negative = inhibition, hits mostly inhibitors | CHO-NPSR cells, cAMP TR-FRET, antagonist mode | Q6W5P4; note: potency is the fitted concentration of half-maximal effect; % is set by controls: 0 for no effect and ±100 for the full control effect; nearly all actives have a fitted effect of over 50% in size
The depositor's hits bear a star; ? = inconclusive; · = no result given; [ ] = another dose, or the depositor's remark. This is a sample that favours compounds with a hit; in the whole collection about 1% have one here. Unless noted, calls come from the whole dose curve; as a rule, active = well fitted curve in the direction sought with a large enough effect; inconclusive = small, poorly fitted or top-dose-only effect, or another doubt; inactive = no such curve, though single readings can be large; an effect the other way counts as inactive or inconclusive.

SMILES	FBPA coupling cs	TCR activator	TRb SRC2 PPI	TR SRC2 fluor cs	TSHR antag	NPSR antag
CCOC(=O)CC(NC(=O)Cn1nnc(-c2ccc(C(F)(F)F)cc2)n1)c1ccc(C)cc1 (configuration not stated)	·	·	1.5%	-7.5%	·	·
Cc1ccc(NC(=O)CN2C(=O)c3cccnc3Oc3ccc(Cl)cc32)cc1	·	·	-14.9%	17.8µM*[quencher]	·	·
CCc1nnc(SCC(=O)Nc2cc(Cl)c(OC)cc2OC)c2cc3oc(C)cc3n12	·	·	-5.7%	0.7%	·	·
COC(=O)c1cc(C)nc2c1C(=O)C(=O)C=C2N1CCOCC1	-79.2*	-2.0%	·	·	24.4	·
COc1cc(/C=C2\SC(c3ccc(C)cc3)=NC2=O)cc(OC)c1O	-8.4	4.2%	-5.7%	-11.6%	-5.2	2µM*
Cc1ccc(C(=O)N(Cc2ccc(N(C)C)cc2)CC2CCCO2)cc1 (configuration not stated)	·	·	-3.4%	-1.8%	·	·
Cc1c2c(c(O)c3c(O)cccc13)C(=O)O[C@H]2C1C(N(C)C)C(O)=C(C(N)=O)C(=O)[C@H]1O (some centres not stated)	-20.4	·	?	22.4µM*[quencher]	·	·
FC(F)c1nc2ccccc2[nH]1	2.7	-6.3%	0.6%	-6.3%	-7.3	15.3%
CC1CC(=O)N(c2ccc(C(C)C)cc2)C(=O)C1	0.1	·	·	·	-117.9*	·
COC1=C(c2ccccc2)C(=O)c2ccccc2C1=O	-32.7*	-3.2%[46.1 µM]	4.2%	-2.9%	-3.7	?
N#CC(C#N)=C1C(=O)N(CCN2CCCCC2)c2ccccc21	-6.3	-0.6%	1.1%	-1.4%	8.0	0.9%
CCC(=O)NNc1ncnc2c1cnn2-c1ccc(C)c(Cl)c1	·	·	5.4%	-2.2%	·	·
CCOC(=O)C1(CCOc2ccccc2)CCN(Cc2cccc(OC)c2O)CC1	-1.8	-13.4%	·	·	-113.3*	·
O=C(O)c1cc(N(Cc2ccccc2O)Cc2ccccc2O)ccc1O	-14.8	·	-7.4%	1.9%	·	·
COc1ccc(NC(=O)c2nn(C)c3c2CS(=O)(=O)c2ccccc2-3)cc1	-1.8	2.0%	·	·	-0.7	·
CCCCOCCOCCOC(C)=O	·	·	2.4%[201 µM]	-5.2%[201 µM]	·	·
COCCNC(=O)CCC(=O)N1Cc2cccc(OC)c2Oc2ncccc21	·	·	6.1%	-0.3%	·	·
CCOc1ccc(-c2cn3c(n2)sc2cc(C(=O)NCCc4ccc(OC)c(OC)c4)ccc23)cc1	·	·	3.0%	0.4%	·	·
CCCOc1ccc(C(=O)CCN2CCCCC2)cc1	0.3	6.7%	39.8µM*	1.6%	-6.1	9.4%[46.1 µM]
COc1ccc2ccc3c(c2c1)N=CC1(O3)N(C)c2ccccc2C1(C)C (configuration not stated)	1.6	2.5%[46.1 µM]	28.2µM*	?	-19.4	-39.1%
CC1=C(c2ccc(C(C)C)cc2)S(=O)(=O)N=C1N1CCC(C(=O)NCCc2ccco2)CC1	·	·	-18.8%	25.1µM*[quencher]	·	·
O=c1[nH]c2ccccc2nc1N1CCOCC1	3.7	-4.8%	-3.0%	-5.5%	1.4	-8.0%[46.1 µM]
Cc1ccc(C(=O)c2cn(Cc3ccc(F)cc3)c3nc(C)ccc3c2=O)cc1	·	·	-21.2%[53 µM]	0.0112µM*[quencher]	·	·
Cc1nn(-c2ccccn2)c2c1-c1nc(N3CCOCC3)ncc1CC2	-39.4*	-11.8%	7.8%	-0.6%	-2.3	-2.9%[46.1 µM]
Cc1cc(C)c2nc(N3CCCN(C(=O)c4ccco4)CC3)c(C#N)cc2c1	-38.8*	-5.3%	10.4%	-0.1%	16.3	-29.5%[46.1 µM]
SMILES	FBPA coupling cs	TCR activator	TRb SRC2 PPI	TR SRC2 fluor cs	TSHR antag	NPSR antag
Cc1c(CN2CCCC(C)C2)c(O)n(CCO)c(=O)c1C#N (configuration not stated)	1.7	3.7%	-4.7%	-1.0%	-18.4	-20.4%
COc1ccc(N2CCN(C(=O)c3sc4nc5n(c(=O)c4c3C)CCC5)CC2)cc1	·	·	-12.1%	1.8%	·	·
Cc1ccc(C)c(NC(=O)C2CCCN(S(=O)(=O)c3cccc4nsnc34)C2)c1 (configuration not stated)	·	·	0.2%	1.1%	·	·
COCCNC(=O)CSc1nc2ccc(N3CCOCC3)cc2c(=O)n1CCc1ccccc1	-43.7*	2.0%	-5.6%	-2.8%	-6.1	-27.1%[46.1 µM]
Cc1cc(O)c(C=O)c2c1C(=O)Oc1c(C)c(O)c3c(c1O2)C(O)OC3=O (configuration not stated)	5.8	·	4.9%	-5.7%	·	·
CCOCCOCCOCCO	·	·	-6.0%[201 µM]	-4.8%[201 µM]	·	·
O=C1[C@@H]2[C@H]3[C@H](O)[C@H](O)C/C(=N/OC[C@@H](O)COCc4ccco4)[C@H]3CC[C@H]2C(=O)N1c1ccc(F)cc1F	-30.4*	·	-2.0%[11.2 µM]	2.0%[11.2 µM]	·	·
Cc1ccnc(N2C(=O)c3cccc4c([N+](=O)[O-])ccc(c34)C2=O)c1	-16.8	3.0%	-2.5%	-1.2%	-21.6	10µM*
CCOC(=O)c1c(C)n(OCc2ccccc2)c2ccc3nonc3c12	-2.2	0.6%	-11.8%	-0.1%	7.8	-24.2%[46.1 µM]
CC(C)CCCCOC(=O)c1ccccc1C(=O)OCCCCC(C)C	·	·	1.0%[201 µM]	-2.7%[201 µM]	·	·
Cc1cccc(OCC(=O)N(Cc2ccc(C(C)(C)C)cc2)Cc2ccco2)c1	·	·	-8.1%	0.0%	·	·
CCCS(=O)(=O)Nc1cc(-c2cn3cccc(C)c3n2)ccc1C	·	·	6.1%	-0.7%	·	·
N#CC(C#N)=C1C(=O)N(CCN2CCOCC2)c2ccccc21	-35.8*	-3.5%	-5.1%	-1.9%	-4.7	-25.0%
CCOC(=O)/C(=C\c1cccc(O)c1)c1nc2sc(C)c(C)c2c(=O)[nH]1	1.4	1.2%	3.1%	-0.5%	-8.2	10µM*
Cc1ccc(CO/N=C\Cc2snc(Sc3ncc(C(F)(F)F)cc3Cl)c2C#N)cc1	-4.9	4.8%	6.7%	5.0%	-21.8	10µM*
Cn1nc(C(=O)Nc2ccc(F)c(Cl)c2)c2c1-c1ccccc1S(=O)(=O)C2	·	·	-24.5%	0.0063µM*[quencher]	·	·
CCOc1cc(N2CCOCC2)c(OCC)cc1NC(=O)CSc1ncn[nH]1	-35.5*	-2.4%	-12.4%	7.8%	20.3	-12.5%
CCCSc1ncc(Cl)c(C(=O)N(Cc2cccc(Cl)c2)C2CCS(=O)(=O)C2)n1 (configuration not stated)	·	·	-1.1%	9.3%	·	·
NC(=O)c1ccc(N=C2C(=O)Nc3ccc([N+](=O)[O-])cc32)cc1	-30.0*	-1.8%	-21.5%	-10.0%	2.5	13.9%
